Nine molecules from PubChem BioAssay (NCI) can be followed below.

This is part of a sample that, as a whole, favours compounds with a hit. Of some 83,000 tested, about 20% had one in any assay.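 Step 1: grow cells in 96-well plates. Step 2: add test compound at a single concentration. Step 3: incubate 48 h. Step 4: record percent growth.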 A number with no mark means an inactive call. Active and inactive are the calls of the source. The calls were made as follows: active = growth percent below 10; inactive = the rest.

Test systems include HCT-15 colon; SNB-75 CNS; SNB-19 CNS; PC-3 prostate; SK-MEL-5 melanoma; UACC-62 melanoma; LOX IMVI melanoma; SK-MEL-28 melanoma; SK-MEL-2 melanoma; EKVX NSCLC; SN12C renal; UO-31 renal; TK-10 renal; ACHN renal; CAKI-1 renal; A498 renal; CCRF-CEM leukemia; MOLT-4 leukemia; U251 CNS; HT29 colon.
Assay in all cases: NCI-60 one-dose screen, 48 h (100 = growth as untreated, 0 = no growth, -100 = all killed)
Holding throughout (conditions): 10 µM unless noted

As for `COc1cc(NCCN(CC(C)C)C2CCCC2)c2ncccc2c1`, the growth with HCT-15 colon was 73.8%; in the assay with SNB-75 CNS it was 89.4%; in the assay with SNB-19 CNS, 97.6%; in the assay on PC-3 prostate it was 85.2%; with SK-MEL-5 melanoma, 97.2%; in the assay with UACC-62 melanoma it was 92.8%. The growth in the assay with LOX IMVI melanoma was 89.8%; in the assay on SK-MEL-28 melanoma, 101%; with SK-MEL-2 melanoma it was 89.2%; in the assay on EKVX NSCLC, 95.2%; in the assay on SN12C renal it was 93.1%; in the assay with UO-31 renal it was 83.7%. Further, the growth in the assay on TK-10 renal was 109%; in the assay with ACHN renal, 82.2%; in the assay with CAKI-1 renal, 97.1%; in the assay with A498 renal, 75%; in the assay with CCRF-CEM leukemia it was 121%; in the assay on MOLT-4 leukemia, 90.9%.
For the molecule `COc1ccc(Cl)cc1NC(=O)c1c(NC(=O)C(F)(F)C(F)(F)F)sc2c1CCCCC2`, the growth in the assay with HCT-15 colon was 14.9%; in the assay with SNB-75 CNS, -9.76% (active); with SNB-19 CNS, 14.5%; with U251 CNS it was 7.27% (active); with PC-3 prostate it was 5.18% (active); in the assay on SK-MEL-5 melanoma, -58.3% (active). For the same molecule, the growth in the assay on UACC-62 melanoma is 6.99% (active); in the assay on LOX IMVI melanoma, 17.6%; in the assay on SK-MEL-28 melanoma it was 23.3%; in the assay on SK-MEL-2 melanoma it was -30% (active); in the assay on EKVX NSCLC, -5.45% (active); in the assay on SN12C renal it was 5.95% (active). The growth is 1.55% (active) in the assay with UO-31 renal; 1.54% (active) in the assay on ACHN renal; -13.6% (active) in the assay on CAKI-1 renal; -45.1% (active) with A498 renal; 8.91% (active) in the assay with MOLT-4 leukemia.
As for `COc1ccc2c(/C=C3/C(=O)NC(=S)NC3C)cc(=O)oc2c1` (stereo not given), the growth was 103% with HCT-15 colon; 87.3% with SNB-75 CNS; 102% in the assay on SNB-19 CNS; 94.2% with U251 CNS; 78.6% with PC-3 prostate; 99.4% in the assay with SK-MEL-5 melanoma. Further, the growth in the assay with UACC-62 melanoma is 96.8%; in the assay on LOX IMVI melanoma, 95.3%; in the assay with SK-MEL-28 melanoma, 109%; in the assay with SK-MEL-2 melanoma, 86.8%; in the assay on EKVX NSCLC it was 101%; in the assay with SN12C renal, 97.7%. Also, the growth in the assay on UO-31 renal is 88.3%; in the assay on ACHN renal, 108%; in the assay on A498 renal, 91.5%; in the assay with CCRF-CEM leukemia, 93.2%; with MOLT-4 leukemia it was 90.5%.
Take `CC(O)/C=C/C=C/C(O)CC/C=C/C(=O)NCC(C)(C)O` (stereo not given): the growth is 104% in the assay with HCT-15 colon; 96.3% with SNB-75 CNS; 99.6% with SNB-19 CNS; 98.3% with U251 CNS; 91.7% in the assay on PC-3 prostate; 99.1% in the assay on SK-MEL-5 melanoma. Further, the growth in the assay with UACC-62 melanoma was 90.1%; with LOX IMVI melanoma, 95.3%; in the assay on SK-MEL-28 melanoma, 111%; in the assay on SK-MEL-2 melanoma, 81.9%; with EKVX NSCLC, 107%; with SN12C renal, 99.2%. Moreover, the growth in the assay on UO-31 renal is 78.4%; in the assay with TK-10 renal, 109%; in the assay on ACHN renal, 106%; in the assay with A498 renal, 99.7%; in the assay on CCRF-CEM leukemia it was 95%; in the assay on MOLT-4 leukemia it was 76.2%.
Consider `COc1cc2oc(-c3cccc(C(=O)Nc4ccc(Cl)cc4)c3)cc(=O)c2c(OC)c1OC`, for which the growth is 4.57% (active) with HT29 colon; 70.6% in the assay on SNB-75 CNS; 52.7% with SNB-19 CNS; 37.4% with U251 CNS; 27.1% with PC-3 prostate; -60.1% (active) with SK-MEL-5 melanoma. Further, the growth in the assay with UACC-62 melanoma is -9.87% (active); in the assay with LOX IMVI melanoma, 2.16% (active); in the assay with SK-MEL-28 melanoma, -9.19% (active); in the assay on SK-MEL-2 melanoma, 31.4%; with EKVX NSCLC, 48.2%; in the assay with SN12C renal, 33.2%. The growth with UO-31 renal was 23.2%; with TK-10 renal, 38.6%; in the assay with ACHN renal, 33.2%; in the assay on CAKI-1 renal it was 8.22% (active); with CCRF-CEM leukemia, 28.5%; in the assay with MOLT-4 leukemia it was 36.1%.
Consider `CCCCCCCCCCCC(=O)C(CCCCCCCCCC)C(=O)Nc1ccccc1` (stereo not given), for which the growth in the assay with HT29 colon is 94.7%; in the assay with SNB-75 CNS, 101%; in the assay on SNB-19 CNS, 101%; with PC-3 prostate, 92.6%; with SK-MEL-5 melanoma, 97.9%; in the assay on UACC-62 melanoma, 91.5%. Moreover, the growth is 93.5% in the assay on LOX IMVI melanoma; 108% in the assay on SK-MEL-28 melanoma; 98.8% in the assay with SK-MEL-2 melanoma; 108% in the assay on EKVX NSCLC; 98.1% in the assay on SN12C renal; 86.1% with UO-31 renal. The growth was 95.1% in the assay on TK-10 renal; 100% in the assay on ACHN renal; 97% in the assay on CAKI-1 renal; 103% with CCRF-CEM leukemia; 89.3% with MOLT-4 leukemia.
Turning to `O=C1C(=O)c2c(nc3ncccn23)-c2ccccc21`, the growth is -17.2% (active) in the assay with HT29 colon; -92.8% (active) with SNB-75 CNS; -88% (active) in the assay on SNB-19 CNS; -84% (active) in the assay with U251 CNS; -4.28% (active) in the assay with PC-3 prostate; -99.4% (active) in the assay with SK-MEL-5 melanoma. Also, the growth in the assay with UACC-62 melanoma was -92.8% (active); in the assay with LOX IMVI melanoma, -88% (active); in the assay on SK-MEL-28 melanoma, -85.7% (active); with SK-MEL-2 melanoma, -58.9% (active); with EKVX NSCLC it was -75.8% (active); with SN12C renal, -82.3% (active). Also, the growth is -98.4% (active) in the assay with UO-31 renal; -52.4% (active) with TK-10 renal; -100% (active) in the assay on ACHN renal; -95.9% (active) with A498 renal; -3.54% (active) with CCRF-CEM leukemia; -46.6% (active) in the assay on MOLT-4 leukemia.
Turning to `O=C(Nc1ccc(Cl)cc1)Nc1ccc(Cl)c(Cl)c1`, the growth in the assay on HT29 colon is 28.6%; with SNB-75 CNS it was 51.7%; in the assay with SNB-19 CNS, 15.9%; with U251 CNS it was 8.94% (active); with PC-3 prostate, 9.37% (active); in the assay on SK-MEL-5 melanoma it was 24.1%. In addition, the growth with UACC-62 melanoma was 5.98% (active); with LOX IMVI melanoma it was 7.43% (active); in the assay with SK-MEL-28 melanoma, 35.4%; in the assay with SK-MEL-2 melanoma it was 13.3%; in the assay with EKVX NSCLC, 18.8%; in the assay on SN12C renal, 6.47% (active). For the same molecule, the growth is 9.73% (active) in the assay on UO-31 renal; 12.5% in the assay on TK-10 renal; -9.93% (active) in the assay with ACHN renal; -1.31% (active) in the assay on CAKI-1 renal; 11.4% in the assay on A498 renal; 6.06% (active) in the assay on CCRF-CEM leukemia. Further, the growth with MOLT-4 leukemia was 6.56% (active).
As for `Cc1cc(C)n(Nc2nc3ccccc3[nH]c2=O)c(=O)c1C#N`, the growth in the assay with HT29 colon was 110%; in the assay on SNB-75 CNS, 79.5%; in the assay with SNB-19 CNS, 93.1%; with U251 CNS it was 95.4%; in the assay with PC-3 prostate it was 94.8%; in the assay with SK-MEL-5 melanoma, 95.3%. Also, the growth with UACC-62 melanoma was 94.8%; with LOX IMVI melanoma it was 91.5%; in the assay with SK-MEL-28 melanoma it was 104%; in the assay on SK-MEL-2 melanoma it was 108%; in the assay on EKVX NSCLC it was 88.2%; in the assay on SN12C renal, 89.8%. Further, the growth in the assay with UO-31 renal is 78.8%; in the assay on TK-10 renal, 111%; in the assay with ACHN renal it was 94.1%; in the assay on CAKI-1 renal it was 89.9%; with CCRF-CEM leukemia it was 109%; in the assay on MOLT-4 leukemia, 96.7%.
